The record followed here is PubChem BioAssay (NCI).

The structures appear in SMILES notation. About 83,000 compounds went through this panel and 20% of them were active in at least one assay; those are over-represented in the sample as a whole.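 Step 1: grow cells in 96-well plates. Step 2: add test compound at a single concentration. Step 3: incubate 48 h. Step 4: record percent growth.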 A number with no mark means an inactive call. Calls of active or inactive are those of the source. The calls were made as follows: active = growth percent below 10; inactive = the rest.

In this assay the test system is MDA-MB-468 breast. The assay is described as follows: NCI-60 one-dose screen, 48 h (100 = growth as untreated, 0 = no growth, -100 = all killed). The settings on record: 10 µM unless noted.
`COc1cc(/C(=C2/O[C@@H]([C@H]3COC(C)(C)O3)[C@H]3OC(C)(C)O[C@@H]23)c2ccc3ccccc3c2)cc(OC)c1OC`: the growth was 51.2%.

In the case of `C1=C\COCc2cc(ccc2OCCN2CCCC2)Nc2nccc(n2)-c2cccc(c2)COC/1`, the growth was -53.7% (active).

Regarding `O=C(Nc1ccc([N+](=O)[O-])cc1)c1cc2ccccc2cc1O`, the growth was -8.75% (active).

`O=C(NCc1ccccc1)Nc1ccccc1CNc1nc(Nc2ccc(OCCN3CCCC3)cc2)ncc1Cl`: the growth is 74.5%.

As for `O=[N+]([O-])c1ccccc1NCSc1ccc(Cl)cc1`, the growth is 92.1%.

Regarding `Cc1cc2nc(CO)[nH]c2cc1C`, the growth was 135%.

Take `CCC(C)Oc1cc(/C=N/NC(=O)c2cnn3c2NC(c2ccccc2)C3)ccc1OC` (stereo not drawn): the growth is 19.1%.

Take `O=C(O)c1cn(C2CC2)c2cc(N3CCN(C(=O)Nc4nc(-c5ccc(Cl)cc5)cs4)CC3)c(F)cc2c1=O`: the growth was 9.76% (active).

Turning to `O=Cc1cc2ccccc2nc1Nc1nccs1`, the growth was 57.2%.

For the compound `O=C1c2ccccc2C(=O)c2sc(Nc3ccc(Cl)cc3)nc21`, the growth was 28.6%.

Take `O=C1/C=C/[C@@H](O)[C@@H]2C[C@@H](O)C[C@H]2/C=C/CCC[C@H](CCOCc2ccccc2)O1`: the growth was -41.9% (active).

As for `COc1cc(C(=O)/C=C/c2c(-c3ccc(F)cc3)nc3sc(C)cn23)cc(OC)c1OC`, the growth is 14.1%.

Consider `[2H]C([2H])([2H])Oc1cccc(/C=C/C(=O)/C=C(/C=C/c2cccc(OC([2H])([2H])[2H])c2OC([2H])([2H])[2H])OB(F)F)c1OC([2H])([2H])[2H]`, for which the growth was 54.6%.
